Fam108B counter – blocks mouse Fam108B hydrolase in RBBP9 counter-screen; AID 1947; 300,000 compounds, 0.33% hits; recombinant Fam108B, FP-Rh probe fluorescence polarization; inhibition, % at 9.51 µM;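 active means inhibition above the screen mean inhibition plus 3 SD, computed separately per campaign, cut at about 18% in these data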;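 further: inhibitors lower polarization as less probe binds the enzyme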
LYPLA1 inh – blocks human lysophospholipase 1, a PME1 counter-screen | O75608 | recombinant LYPLA1, FP-Rh probe fluorescence polarization | inhibition, % at 5.9 µM | 320,000 compounds, 0.16% hits | AID 2174;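 active means inhibition above the mean of all tested compounds plus 3 SD, set per campaign, cut at about 14% in these data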;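 further: inhibitors block serine hydrolase probe labeling of LYPLA1 so polarization falls; 0% = enzyme with DMSO and 100% = wells lacking LYPLA1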
PAD4 FP inh – PAD4 (human) enzyme inhibition. Q9UM07. recombinant PAD4, RCA probe fluorescence polarization. inhibition, % at 6.36 µM. 330,000 compounds, 0.41% hits;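 active means percent inhibition above a cutoff equal to the mean of all tested compounds plus 3 SD, cut at about 15% in these data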;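 further: 0% = PAD4 with RCA probe and DMSO and 100% = probe without PAD4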
Target sequence (Q9UM07 whole entry, looked up): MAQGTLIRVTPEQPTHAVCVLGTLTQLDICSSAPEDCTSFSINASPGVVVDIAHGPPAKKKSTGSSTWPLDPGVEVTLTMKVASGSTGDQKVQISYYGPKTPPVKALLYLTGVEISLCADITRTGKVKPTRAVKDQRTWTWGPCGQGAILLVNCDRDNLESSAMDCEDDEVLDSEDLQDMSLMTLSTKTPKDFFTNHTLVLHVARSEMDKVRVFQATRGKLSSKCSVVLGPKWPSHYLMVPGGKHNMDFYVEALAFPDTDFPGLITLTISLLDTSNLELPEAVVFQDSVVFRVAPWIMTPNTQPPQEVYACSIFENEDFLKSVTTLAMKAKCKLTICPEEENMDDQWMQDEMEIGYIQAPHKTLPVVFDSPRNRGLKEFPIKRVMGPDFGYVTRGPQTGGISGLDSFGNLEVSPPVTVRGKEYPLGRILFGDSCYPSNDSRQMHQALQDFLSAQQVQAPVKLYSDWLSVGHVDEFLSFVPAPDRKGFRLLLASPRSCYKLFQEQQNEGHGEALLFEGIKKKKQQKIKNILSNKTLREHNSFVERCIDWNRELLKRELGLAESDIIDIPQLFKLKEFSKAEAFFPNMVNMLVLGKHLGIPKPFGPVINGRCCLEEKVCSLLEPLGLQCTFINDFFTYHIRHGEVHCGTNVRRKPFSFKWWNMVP
PME-1 inh – blocks human protein phosphatase methylesterase 1 | inhibition, % at 5.9 µM | 320,000 compounds, 0.53% hits | AID 2130 | Q9Y570 | recombinant PME-1, FP-Rh probe fluorescence polarization;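 active means inhibition above the campaign mean of all compounds plus 3 SD, cut at about 26% in these data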;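 further: competitive labeling of PME-1 active site by serine hydrolase directed probe; 0% = PME-1 with DMSO and 100% = wells lacking PME-1 enzyme; inhibitors block probe labeling so polarization falls and inhibition rises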
GSTO1 counter – counter-screen for RBBP9 inhibitors: inhibitors of human GSTO1. P78417. recombinant GSTO1, activity-based probe fluorescence polarization. inhibition, % at 5.96 µM. 300,000 compounds, 1.1% hits;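 active means inhibition above the campaign mean inhibition plus 3 SD, cut at about 35% in these data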;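 further: 0% = GSTO1-1 with DMSO and 100% = wells lacking GSTO1-1 enzyme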
LYPLA2 counter – LYPLA2 (human) inhibition in PME1 counter-screen. 320,000 compounds, 0.38% hits. O95372. recombinant LYPLA2, FP-Rh probe fluorescence polarization. inhibition, % at 5.9 µM;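 active means inhibition above the screen-wide mean plus 3 SD, limit set per campaign, cut at about 26% in these data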;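 further: 0% = LYPLA2 with DMSO and 100% = wells lacking LYPLA2 enzyme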
Fam108b inh conf – confirmation of mouse Fam108b serine hydrolase inhibitors. shares compounds with Fam108B counter. recombinant Fam108b, FP-Rh probe fluorescence polarization. inhibition, % at 9.51 µM. 930 compounds, 44% hits;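 active means inhibition above a limit from the primary screen, the mean over all compounds plus 3 SD, cut at about 19% in these data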;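 further: 0% = median of active Fam108b wells and 100% = catalytically dead S170A mutant; inhibitors free the probe so polarization falls as inhibition rises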
Fam108b inh – mouse ABHD17B inhibition; 260 compounds, 44% hits; shares compounds with Fam108B counter; recombinant Fam108b, gel-based ABPP, fluorophosphonate probe; inhibition, % at 20 µM; in the data active means inhibition above about 40%
GSTO1 inh conf – GSTO1 (human) inhibition, confirmation | shares compounds with GSTO1 counter | recombinant GSTO1, probe fluorescence polarization | inhibition, % at 5.96 µM | 2,400 compounds, 54% hits | AID 2176;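 active means inhibition above the primary screen's cutoff, its mean inhibition plus 3 SD, cut at about 35% in these data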;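 further: loss of polarization as inhibitors block binding of rhodamine sulfonate ester activity probe; 0% = GSTO1 with DMSO and 100% = wells lacking GSTO1 enzyme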
LYPLA1 confirm – LYPLA1 (human) inhibition, confirmation counter-screen. AID 2233. shares compounds with LYPLA1 inh. 480 compounds, 69% hits. recombinant LYPLA1, FP-Rh probe fluorescence polarization. inhibition, % at 5.9 µM;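 active means mean inhibition across replicates above the hit cutoff set in the primary screen, cut at about 15% in these data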;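 further: loss of FP-Rh probe labeling of LYPLA1 seen as lower polarization; 0% = LYPLA1 with DMSO and 100% = wells lacking LYPLA1 enzyme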
LYPLA2 confirm – LYPLA2 (human) inhibition, confirmation counter-screen. 1,100 compounds, 72% hits. recombinant LYPLA2, FP-Rh probe fluorescence polarization. inhibition, % at 5.9 µM. shares compounds with LYPLA2 counter;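 active means mean inhibition across replicates above the hit cutoff set in the primary screen, cut at about 26% in these data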;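 further: blocked labeling of the enzyme by serine hydrolase FP-Rh probe lowers polarization; 0% = enzyme with DMSO and 100% = wells lacking LYPLA2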
PAD4 FP conf – PAD4 (human) inhibition, confirmed; inhibition, % at 6.36 µM; recombinant PAD4, RCA probe fluorescence polarization; shares compounds with PAD4 FP inh; 1,200 compounds, 28% hits;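 active means mean inhibition across replicates above the hit cutoff set by the earlier primary screen, cut at about 15% in these data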;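 further: inhibitors block active-site labeling by the probe so polarization falls; 0% = PAD4 with probe and DMSO and 100% = probe without PAD4 enzyme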
The depositor's hits bear a star. Only some compounds are listed: those with a hit (about 1.8% of all), similar ones and a draw of the others.

`O=C1C=C(N2CCCCC2)c2ccccc2C1=O` gave Fam108B counter 69.2*, LYPLA1 inh 40.0*, PAD4 FP inh 64.8*, PME-1 inh 39.6*, GSTO1 counter 90.6*, LYPLA2 counter 26.9*, Fam108b inh conf 81.7*, Fam108b inh 0.0, GSTO1 inh conf 88.3*, LYPLA1 confirm 37.3*, LYPLA2 confirm 32.2* and PAD4 FP conf 61.4*.
Screening NS(=O)(=O)c1ccc(NC2=CC(=O)C(=O)c3ccccc32)cc1 returned Fam108B counter 20.0*, LYPLA1 inh 1.8, PAD4 FP inh 28.3*, PME-1 inh 8.6, GSTO1 counter 84.4*, LYPLA2 counter 1.6, Fam108b inh conf 32.2*, Fam108b inh 0.0, GSTO1 inh conf 87.6* and PAD4 FP conf 61.5*.
CC1CC1C(=O)OCC(=O)N(C)CC(=O)Nc1ccc(F)cc1 (centres undefined) was read as PAD4 FP inh 0.3.
CCNc1ccc2noc3c2c1C(=O)c1ccccc1-3 was read as Fam108B counter 114.6*, LYPLA1 inh 107.7*, PAD4 FP inh 112.3*, PME-1 inh 110.6*, GSTO1 counter 93.9*, LYPLA2 counter 117.5*, Fam108b inh conf 148.9*, Fam108b inh 95.0*, GSTO1 inh conf 75.9*, LYPLA1 confirm 108.5*, LYPLA2 confirm 111.9* and PAD4 FP conf 101.6*.
`Cc1cc(-c2ccccc2)nc(N/N=C/c2ccccc2)n1` gave Fam108B counter 2.3, LYPLA1 inh 4.9, PAD4 FP inh -4.8, PME-1 inh 8.8, GSTO1 counter -1.2 and LYPLA2 counter -3.5.
COc1ccc(OC)c(CNC(=O)CCSCc2ccc(F)cc2Cl)c1 was read as Fam108B counter -4.4, LYPLA1 inh 5.7, PAD4 FP inh -3.5, PME-1 inh 1.1, GSTO1 counter 4.0 and LYPLA2 counter 9.5.
`O=C1CCC([N+](=O)[O-])C(c2ccc(C(F)(F)F)cc2)N1` (centres undefined) gave Fam108B counter -4.3, LYPLA1 inh 0.2, PAD4 FP inh 0.3, PME-1 inh -2.2, GSTO1 counter -0.3 and LYPLA2 counter 2.0.
Screening Cn1c(=O)c(N)c2c3c(c(Br)ccc31)C(=O)c1ccccc1-2 returned Fam108B counter 29.4*, LYPLA1 inh 17.0*, PAD4 FP inh 106.0*, PME-1 inh 37.0*, GSTO1 counter 29.2, LYPLA2 counter 28.8*, Fam108b inh conf 25.7*, LYPLA1 confirm 21.1* and PAD4 FP conf 126.1*.
For COC(=O)[C@H](Cc1ccccc1)NC(=O)C1CCN(C(=O)[C@H](C)NS(=O)(=O)c2ccc(C)cc2)CC1 the results were Fam108B counter -2.7, LYPLA1 inh 1.5, PAD4 FP inh -4.3, PME-1 inh 0.1, GSTO1 counter -0.4 and LYPLA2 counter 2.5.
For N#Cc1c(N2CCCC2)nc(N)c2c(N)nc(N3CCCC3)cc12 the results were Fam108B counter 57.9*, LYPLA1 inh 7.0, PAD4 FP inh 47.7*, PME-1 inh 20.6, GSTO1 counter 93.1*, LYPLA2 counter 13.8, Fam108b inh conf 126.0*, Fam108b inh 0.0, GSTO1 inh conf 90.8* and PAD4 FP conf 43.1*.
Fc1ccccc1/C=N/n1c(COc2ccccc2)n[nH]c1=S was read as Fam108B counter -1.6, LYPLA1 inh -1.7, PAD4 FP inh 9.9, PME-1 inh -4.2, GSTO1 counter 2.2 and LYPLA2 counter -4.7.
COc1ccc2ccccc2c1C(O)c1nccn1C (centres undefined) was read as Fam108B counter 25.6*, LYPLA1 inh 23.9*, PAD4 FP inh 26.3*, PME-1 inh 28.9*, GSTO1 counter 35.7*, LYPLA2 counter 29.6*, Fam108b inh conf 55.5*, Fam108b inh 0.0, LYPLA1 confirm 14.8*, LYPLA2 confirm 8.6 and PAD4 FP conf 39.2*.
Screening CCCCNc1c2c3c(cccc3n(C)c1=O)C(=O)c1ccccc1-2 returned Fam108B counter 45.3*, LYPLA1 inh 41.9*, PAD4 FP inh 90.1*, PME-1 inh 74.8*, GSTO1 counter 43.6*, LYPLA2 counter 54.5*, Fam108b inh conf 48.7*, Fam108b inh 25.0, GSTO1 inh conf 34.0, LYPLA1 confirm 39.1*, LYPLA2 confirm 37.1* and PAD4 FP conf 81.3*.
Screening Cc1ccsc1C=Nc1ccc(O)cc1 returned Fam108B counter 41.7*, LYPLA1 inh 38.3*, PAD4 FP inh 30.0*, PME-1 inh 55.4*, GSTO1 counter 92.3*, LYPLA2 counter 40.5*, Fam108b inh conf 3.7, GSTO1 inh conf 36.6*, LYPLA1 confirm 6.1, LYPLA2 confirm -0.5 and PAD4 FP conf -5.0.
Cn1c(=O)cc2c3c(c(N4CCCCC4)ccc31)C(=O)c1ccccc1-2 was read as Fam108B counter 24.5*, LYPLA1 inh 27.7*, PAD4 FP inh 69.9*, PME-1 inh 39.9*, GSTO1 counter 38.9*, LYPLA2 counter 38.0*, Fam108b inh conf 19.3*, GSTO1 inh conf 24.0, LYPLA1 confirm 19.6*, LYPLA2 confirm 27.7* and PAD4 FP conf 37.2*.
`COc1ccccc1CN1CCC(CNS(=O)(=O)c2cc(-c3onc(C)c3C)ccc2OC)CC1` gave Fam108B counter -6.7, LYPLA1 inh -0.6, PAD4 FP inh -6.0, PME-1 inh 0.5, GSTO1 counter 2.5 and LYPLA2 counter -0.8.
COc1cccc2c1C(=O)c1ccc3ccccc3c1C2=O was read as Fam108B counter 5.6, LYPLA1 inh 4.8, PAD4 FP inh -2.8, PME-1 inh 5.2, GSTO1 counter 10.5 and LYPLA2 counter 6.9.
O=C(CCCCl)NC1=NN(c2ccccc2)C(=O)C1 was read as Fam108B counter 1.1, LYPLA1 inh -0.4, PAD4 FP inh -9.5, PME-1 inh 1.1, GSTO1 counter 19.4 and LYPLA2 counter 4.1.
Screening Fc1ccc(-n2cc(-c3ccccc3)c3c(N4CCOCC4)ncnc32)cc1 returned Fam108B counter -4.8, LYPLA1 inh 1.1, PAD4 FP inh -6.7, PME-1 inh -6.1, GSTO1 counter 10.5 and LYPLA2 counter 1.8.

Screening results: PubChem BioAssay, The Scripps Research Institute Molecular Screening Center
